This note sets out measurements from article PMC8384837, “Expanding the binding specificity for RNA recognition by a PUF domain”.

What all share (assay): yeast three-hybrid, YBZ-1, SC-Leu-His + 0.5 mM 3-AT, 4 days
What all share (conditions): tags: N-Gal4 AD-HA kept; label: inside an RPR1-promoter hybrid RNA with tandem MS2 sites; ssRNA

One experiment addresses PUM1 PUF domain R3-YRC (Homo sapiens, UniProt Q14671 828-1176, C935Y;Q939C). Put shortly:
(§1)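 The interaction score is the log change in variant frequency from input to selection. Scores were computed in log2 with a pseudocount of 1 for absent variants, using Illumina sequencing of PCR-amplified repeat regions. The input came from four days on SC-Leu and the selection from four days on SC-Leu-His + 0.5 mM 3-AT. The cells were strain YBZ-1 (LexA–MS2 coat fusion, HIS3 reporter) co-expressing Pumilio-1 PUF domain libraries and matching RNA elements from a centromeric plasmid.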

The next experiment deals with PUM1 PUF domain R1-GVK (Homo sapiens, UniProt Q14671 828-1176, S863G;R864V;Q867K). Put shortly: as §1
Another experiment concerns the target PUM1 PUF domain R1-NKK (Homo sapiens, UniProt Q14671 828-1176, S863N;R864K;Q867K). Put shortly: as §1
The target of the next experiment is PUM1 PUF domain R5-RYV (Homo sapiens, UniProt Q14671 828-1176, C1007R;R1008Y;Q1011V). Put shortly:
as §1

A further experiment addresses PUM1 PUF domain R1-KKV (Homo sapiens, UniProt Q14671 828-1176, S863K;R864K;Q867V). Put shortly: as §1
In another experiment the target is PUM1 PUF domain R5-VHM (Homo sapiens, UniProt Q14671 828-1176, C1007V;R1008H;Q1011M). Put shortly:
as §1

For a further experiment, the target named is PUM1 PUF domain R5-WHA (Homo sapiens, UniProt Q14671 828-1176, C1007W;R1008H;Q1011A). Put shortly:
as §1

For another experiment, the target named is PUM1 PUF domain R5-QCC (Homo sapiens, UniProt Q14671 828-1176, C1007Q;R1008C;Q1011C). Put shortly:
as §1

Another experiment has as its target PUM1 PUF domain R4-ANY (Homo sapiens, UniProt Q14671 828-1176, N971A;H972N;Q975Y). Put shortly:
as §1

Another experiment deals with PUM1 PUF domain R4-CPT (Homo sapiens, UniProt Q14671 828-1176, N971C;H972P;Q975T). Put shortly: as §1

For “GGCUAGAACUAGUGGAUCCCCCGGCGCCCGGCGGCUCGAGCCCGGGUAAGUGUAAGUAGUCUGCAUGCCGCCGGGCGCCAUGCCUGCAGGUCGACUCUAGAAAACAUG”, the binding signal in the experiment with PUM1 PUF domain R3-YRC is 4.22 log2 enrichment (interaction score).
Turning to “GGCUAGAACUAGUGGAUCCCCCGGCGCCCGGCGGCUCGAGCCCGGGUAAGUGUAAAUCGUCUGCAUGCCGCCGGGCGCCAUGCCUGCAGGUCGACUCUAGAAAACAUG”, the binding signal was 3.43 log2 enrichment (interaction score) in the experiment with PUM1 PUF domain R1-GVK and 4.39 log2 enrichment (interaction score) with PUM1 PUF domain R1-NKK.
Consider “GGCUAGAACUAGUGGAUCCCCCGGCGCCCGGCGGCUCGAGCCCGGGUAAGUGUUAAUAGUCUGCAUGCCGCCGGGCGCCAUGCCUGCAGGUCGACUCUAGAAAACAUG”, for which the binding signal in the experiment with PUM1 PUF domain R5-RYV is 4.93 log2 enrichment (interaction score).
As for “GGCUAGAACUAGUGGAUCCCCCGGCGCCCGGCGGCUCGAGCCCGGGUAAGUGUAAAUAGUCUGCAUGCCGCCGGGCGCCAUGCCUGCAGGUCGACUCUAGAAAACAUG”, the binding signal with PUM1 PUF domain R1-KKV is 2.4 log2 enrichment (interaction score); with PUM1 PUF domain R5-VHM, 2.73 log2 enrichment (interaction score); with PUM1 PUF domain R5-WHA, 1.08 log2 enrichment (interaction score); in the experiment with PUM1 PUF domain R5-RYV it was 1.83 log2 enrichment (interaction score).
For the sequence “GGCUAGAACUAGUGGAUCCCCCGGCGCCCGGCGGCUCGAGCCCGGGUAAGUGUGAAUAGUCUGCAUGCCGCCGGGCGCCAUGCCUGCAGGUCGACUCUAGAAAACAUG”, the binding signal was 2.35 log2 enrichment (interaction score) with PUM1 PUF domain R5-RYV and 3.84 log2 enrichment (interaction score) with PUM1 PUF domain R5-QCC.
In the case of “GGCUAGAACUAGUGGAUCCCCCGGCGCCCGGCGGCUCGAGCCCGGGUAAGUGUAAAUGGUCUGCAUGCCGCCGGGCGCCAUGCCUGCAGGUCGACUCUAGAAAACAUG”, the binding signal with PUM1 PUF domain R1-NKK was 3.03 log2 enrichment (interaction score).
Take “GGCUAGAACUAGUGGAUCCCCCGGCGCCCGGCGGCUCGAGCCCGGGUAAGUGUAUAUAGUCUGCAUGCCGCCGGGCGCCAUGCCUGCAGGUCGACUCUAGAAAACAUG”: the binding signal with PUM1 PUF domain R4-ANY was 3.22 log2 enrichment (interaction score); with PUM1 PUF domain R4-CPT, 3.09 log2 enrichment (interaction score).
Take “GGCUAGAACUAGUGGAUCCCCCGGCGCCCGGCGGCUCGAGCCCGGGUAAGUGUCAAUAGUCUGCAUGCCGCCGGGCGCCAUGCCUGCAGGUCGACUCUAGAAAACAUG”: the figures for the binding signal with PUM1 PUF domain R5-WHA and with PUM1 PUF domain R5-RYV were 3.04 log2 enrichment (interaction score) and 5.29 log2 enrichment (interaction score), respectively.
For “GGCUAGAACUAGUGGAUCCCCCGGCGCCCGGCGGCUCGAGCCCGGGUAAGUGUACAUAGUCUGCAUGCCGCCGGGCGCCAUGCCUGCAGGUCGACUCUAGAAAACAUG”, the binding signal with PUM1 PUF domain R4-CPT was 1.75 log2 enrichment (interaction score).
As for “GGCUAGAACUAGUGGAUCCCCCGGCGCCCGGCGGCUCGAGCCCGGGUAAGUGUAAAUUGUCUGCAUGCCGCCGGGCGCCAUGCCUGCAGGUCGACUCUAGAAAACAUG”, the binding signal with PUM1 PUF domain R1-GVK was 2 log2 enrichment (interaction score).
